Out of some 360,000 compounds screened, about 10,000 (2.8%) were called active. Another 4% or so got no clear call; they are omitted. Calls follow the shape of the dose curve; as a rule, active = well fitted inhibition curve with a large enough effect; inconclusive = small, poorly fitted or top-dose-only effect; inactive = flat fitted curve, though single readings scatter. The full list was thinned out, with actives kept by preference. The source holds several records for some structures; these can differ, active in one and inactive in another.
target: Serine/threonine-protein kinase PLK1 (Homo sapiens) (UniProt P53350); assay: qHTS for Inhibitors of PLK1-PDB (polo-like kinase 1 - polo-box domain): Primary Screen; conditions: Plk1 PBD binding of FITC phosphopeptide, fluorescence polarization; also: nearly all actives have a fitted effect of over 65% in size; as to max response, negative = inhibition: series mostly up to about 57 µM
Sequence (P53350 whole entry, looked up, the tested form may be a part): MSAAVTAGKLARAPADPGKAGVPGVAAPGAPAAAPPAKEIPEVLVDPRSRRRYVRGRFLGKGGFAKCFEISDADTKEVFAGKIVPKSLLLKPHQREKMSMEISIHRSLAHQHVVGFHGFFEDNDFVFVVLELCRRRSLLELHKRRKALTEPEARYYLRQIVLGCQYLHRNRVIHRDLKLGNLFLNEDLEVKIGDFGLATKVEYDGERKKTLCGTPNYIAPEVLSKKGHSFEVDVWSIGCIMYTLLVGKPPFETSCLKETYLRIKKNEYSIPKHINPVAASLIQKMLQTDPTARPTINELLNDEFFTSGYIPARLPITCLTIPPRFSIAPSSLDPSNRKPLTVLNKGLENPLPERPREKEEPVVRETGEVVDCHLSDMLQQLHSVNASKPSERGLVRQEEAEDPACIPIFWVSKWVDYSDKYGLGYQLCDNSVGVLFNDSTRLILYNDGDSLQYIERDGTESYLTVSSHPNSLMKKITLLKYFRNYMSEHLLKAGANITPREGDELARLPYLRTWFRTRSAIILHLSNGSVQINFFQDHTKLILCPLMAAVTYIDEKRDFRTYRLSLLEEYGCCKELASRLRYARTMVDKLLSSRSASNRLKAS
Text: The polo-like kinase 1 (Plk1) is a member of a conserved subfamily of serine / threonine protein kinases that plays a pivotal roles in cell proliferation. It has a C-terminal non-catalytic region called the polo-box domain (PBD) that plays a crucial role in the subcellular localization of the Plk1. […] Furthermore, depletion of the overexpressed Plk1 by RNAi efficiently induces apoptotic cell death in cancer and reduces tumor growth in mouse xenograft models. Thus, targeting Plk1 is an appealing strategy for anti-cancer therapy. Therefore, this project aimed to screen the Molecular Libraries Small Molecule Repository (MLSMR) using a novel approach to find inhibitors that target the Plk1 PBD instead of the conventional N-terminal catalytic domain. This project employed a fluorescence polarization (FP) assay using a FITC-conjugated phospho-9-mer (p-9-mer) peptide and purified human Plk1 PBD protein. The identified small molecule inhibitors of Plk1 PBD can then further be developed into useful tools for biomedical and clinical research that complements or replaces current relevant disease therapy. NIH Chemical Genomics Center [NCGC] NIH Molecular Libraries Probe Centers Network [MLPCN] MLPCN Grant: MH100728 Assay Submitter (PI): Kyung Lee, NCI
Four microliter of 25 nM FITC-p-9-mer + 60 nM Plk1 PBD in buffer solution (final concentrations 25 nM and 60 nM respectively) or 4 uL of 25 nM FITC-p-9-mer (final concentration 25 nM) in buffer will be dispensed into a 1,536 Greiner medium-binding black solid plate. Small molecules at final concentrations of 18 nM to 57 uM and positive control phospho-9-mer (sequence: Ac-PPLHSpTAI-NH2) at final concentrations 26 nM to 57 uM and phospho-13-mer (sequence: Ac-[…]pTAI-NH2) at final concentrations of 1 nM to 2.3 uM will be pin-transferred (23 nL) to the plate via a Kalypsys pin-tool robotics equipped with a 1,536-pin array. The reaction plate will be centrifuged for 1 min at 1000 rpm and incubated at room temperature for 10 min. The FITC fluorescence signals will be read using the PerkinElmer ViewLux plate reader at 480 / 20 nm excitation and 540 / 20 nm S and P polarization emission wavelengths. Reagent bottles will be kept submerged into 4 °C recirculating chiller bath and all liquid lines will be covered with aluminum foil to minimize degradation. Library plates will be screened starting from the lowest to the highest concentrations to minimize compound carryover. Vehicle only plates, with DMSO being pin-transferred instead of compound solutions, will be included regularly throughout the screen to record any systematic shifts in assay signal.
% is scaled to controls: 0 for no effect and ±100 for the full control effect; potency is read from the fitted curve at half-maximal effect.

| Structure (SMILES) | max response, negative = inhibition | Potency |
| --- | --- | --- |
| CC(C)N(C(=O)CN1CCN(S(=O)(=O)c2ccc(Br)s2)CC1)C(C)C | 1% (inactive) | – |
| O=C(NCc1cccc(C(F)(F)F)c1)c1ccc2sc(COCCO)nc2c1 | -3.85% (inactive) | – |
| COc1ccc(NC(=O)C2(C)Cc3c(-c4cccc(NC(C)=O)c4)ccnc3O2)cc1OC (stereo unspecified) | -12.3% (inactive) | – |
| Clc1ccccc1CSc1nnc(-c2ccco2)c(-c2ccco2)n1 | – | 13.4 µM (active) |
| CCCCN1C(=O)/C(=C(/C#N)C(N)=O)c2ccccc21 | -17.1% (inactive) | – |
| O=S(=O)(c1cccc(C(F)(F)F)c1)N1c2ccccc2-n2cccc2C1c1cccnc1 (stereo unspecified) | 4.88% (inactive) | – |
| COc1cc(CNc2ncnc3c2ncn3[C@H]2CN(Cc3cccs3)C[C@@H](CO)O2)cc(OC)c1OC | -6.55% (inactive) | – |
| COc1ccc(C(C(=O)Nc2c(C)cccc2C)N2CCN(c3ccc(C)cc3)CC2)cc1 (stereo unspecified) | -1.1% (inactive) | – |
| CCNCCC(=O)N1c2ccccc2Sc2ccc(NC(=O)OCC)cc21 | 4.19% (inactive) | – |
| COc1cccc(-c2cc3nc(NCc4ccccc4OC)n(C)c(=O)c3s2)c1 | 3.07% (inactive) | – |
| CC(NC(=O)c1ccco1)C(=O)Nc1nc(-c2ccccn2)cs1 (stereo unspecified) | -15.6% (inactive) | – |
| CCCCn1nnnc1C(c1cccc(OC)c1OC)N1CCN(C/C=C/c2ccccc2)CC1 (stereo unspecified) | -4.93% (inactive) | – |
| CC(C)OC(=O)c1cc(NC(=O)C2C3CCC(O3)C2C(=O)O)cc(C(=O)OC(C)C)c1 (stereo unspecified) | -3.95% (inactive) | – |
| CCc1ccc2c(c1)NC(=O)C2(C)Cc1ccc(OC(F)(F)F)cc1 (stereo unspecified) | -1.5% (inactive) | – |
| Cc1nn(C(C)C(=O)NCCC2=CCCCC2)c(=O)c2nn(-c3ccccc3)c(C)c12 (stereo unspecified) | -7.54% (inactive) | – |
| COc1ccc(-c2ccc(CN3C(CC(C)C)C(=O)N(Cc4cn(CC5CCCCC5)nn4)CCS3(=O)=O)cc2)cn1 (stereo unspecified) | -1.42% (inactive) | – |
| CCOC(=O)CSc1ncc(-c2cccc(Cl)c2)cn1 | -7.44% (inactive) | – |
| Cc1ccnc(-n2sc3ccccc3c2=O)n1 | – | 3.77 µM (active) |
| COc1ccc(NC(=O)C(NC(C)=O)C(=O)NCc2ccccc2Cl)cc1 (stereo unspecified) | – | 15 µM (active) |
| Cc1cc(NC(=O)CSc2nc3cc(Cl)ccc3c(=O)n2Cc2ccco2)no1 | – | 21.2 µM (active) |
| COC(=O)[C@]12CCCCC=C1N(Cc1ccco1)C(=O)[C@H](CC(=O)NCC1CCCCC1)C2 | -3.48% (inactive) | – |
| CCCNC(=O)c1c(Cl)cnn1-c1ccc(C)cc1 | -6.94% (inactive) | – |

| Structure (SMILES) | max response, negative = inhibition | Potency |
| --- | --- | --- |
| COc1ccc(CC(N)c2csc(NC(=O)Nc3ccc(C(C)C)cc3)n2)cc1 (stereo unspecified) | -5.6% (inactive) | – |
| COc1ccc(CC(N)c2csc(NC(=O)Cc3ccccc3)n2)cc1 (stereo unspecified) | -4.52% (inactive) | – |
| O=C1NC(c2ccc(-c3ccccc3[N+](=O)[O-])o2)C(C(=O)c2ccc(Cl)cc2)C(O)(C(F)(F)F)N1 (stereo unspecified) | -5.49% (inactive) | – |
| O=C1CSC(=S)N1c1ccc(Cl)c(Cl)c1 | – | 26.7 µM (active) |
| CCOC(=O)c1c(NC(=S)NC(=O)/C=C/c2cccs2)sc(C)c1C | -3.87% (inactive) | – |
| COc1ccc(NC(=O)C2C3CCC(O3)C2C(=O)O)cc1OC (stereo unspecified) | 4.35% (inactive) | – |
| O=C(Nc1cc(S(=O)(=O)N2CCOCC2)ccc1Cl)c1cc(=O)c2ccccc2o1 | 1.44% (inactive) | – |
| CCCCCCCCN1C(=O)[C@H](CC(=O)NCc2cccc3ccccc23)C[C@@]2(C(=O)OC)CCCCC=C12 | -2.64% (inactive) | – |
| Cc1cc(N2C(=O)C(=O)/C(=C(/O)c3ccccc3)C2c2cccc(Br)c2)no1 (stereo unspecified) | -15% (inactive) | – |
| Oc1c(C(c2ccccn2)N2CCOCC2)ccc2cccnc12 (stereo unspecified) | – | 9.47 µM (active) |
| CC(CCc1ccccc1)NC(=O)c1ccc(Br)o1 (stereo unspecified) | -7.05% (inactive) | – |
| O=C(NCCN1CCN(C(=O)c2cccc([N+](=O)[O-])c2)CC1)C(=O)NCc1ccc(Cl)cc1 | 2.99% (inactive) | – |
| Cc1cc2nc3c(=O)n(Cc4ccccc4)c(=O)[nH]c3nc2cc1N | – | 3.36 µM (active) |
| Cc1cccc(C)c1NC(=S)N1CCCCCC1 | -6.23% (inactive) | – |
| CCc1nc2c(OCc3ccc(F)c(F)c3)cccn2c1N(C)C(=O)c1ccco1 | 1.07% (inactive) | – |
| COc1ccc(CNC(=O)COC(=O)C2=Cc3ccccc3OC2)cc1 | – | 13.4 µM (active) |
| CN(CCc1ccccc1)c1ccc([N+](=O)[O-])cn1 | -3.04% (inactive) | – |
| CC1(C)OC(=O)C2=C(C[C@@H](C3CCCCC3)O[C@@H]2c2ccc(Cl)cc2)O1 | -3.8% (inactive) | – |
| CC(Oc1cccc(NC(=O)c2cccs2)c1)C(=O)c1ccccc1 (stereo unspecified) | -3.5% (inactive) | – |
| Cc1cc([N+](=O)[O-])c(N2CCC[C@@H]2C(=O)O)c([N+](=O)[O-])c1 | -4.11% (inactive) | – |
| Nc1cc(N)nc(SCC(=O)Nc2cccc(S(=O)(=O)N3CCCCC3)c2)n1 | -3.4% (inactive) | – |
| OC(c1ccccc1)c1nc(-c2cnc3ccccc3c2)cs1 (stereo unspecified) | 1.51% (inactive) | – |

| Structure (SMILES) | max response, negative = inhibition | Potency |
| --- | --- | --- |
| COc1ccc(S(=O)(=O)Nc2ccc3cn[nH]c3c2)cc1[N+](=O)[O-] | -11.6% (inactive) | – |
| Oc1c(Cl)cc(Cl)c(Cl)c1Cc1c(O)c(Cl)cc(Cl)c1Cl | – | 21.2 µM (active) |
| CCOc1ccc(CCN2C(=S)N([C@@H](CC(C)C)CN3CCC[C@@H]3CN3C(=S)NC[C@@H]3Cc3ccc(O)cc3)C[C@@H]2CC(C)C)cc1 | 5.19% (inactive) | – |
| Cc1cccc(C)c1-n1nnnc1C1(C)CCC(=O)N1CCOc1ccccc1 (stereo unspecified) | -8.78% (inactive) | – |
| O=C1NC[C@H](CCCCN2CCN(CCc3ccccc3)C(=O)C2=O)N(CC2CCCCC2)C1=O | -4.62% (inactive) | – |
| COc1ccc(OC)c(-n2c(=S)[nH]c3cc(C(=O)N4CCCCC4)ccc3c2=O)c1 | 2.08% (inactive) | – |
| CNc1cncc(-c2cccc(C(=O)N3CCOCC3)c2)n1 | -3.85% (inactive) | – |
| CCOC(=O)[C@]12CCCC=C1N(Cc1cccc3ccccc13)C(=O)[C@H](CC(=O)NCC13CC4CC(CC(C4)C1)C3)C2 | -3.19% (inactive) | – |
| COc1ccc(Cl)cc1NC(=O)CCS(=O)(=O)c1ccc(Br)cc1 | – | 15 µM (active) |
| COc1ccc(C(c2nnnn2C2CCCC2)N2CCN(C/C=C/c3ccccc3)CC2)cc1 (stereo unspecified) | -9.92% (inactive) | – |
| Cc1nn2c(c1-c1ccccc1)N=C(c1ccco1)CC2c1ccccc1 (stereo unspecified) | 2.38% (inactive) | 42.3 µM (active) |
| Nc1ccc(C(=O)N2CCN(S(=O)(=O)c3ccc(Cl)cc3)CC2)cc1[N+](=O)[O-] | -9.21% (inactive) | – |
| O=C(Cc1ccccc1Cl)N1CCN(c2ccccn2)CC1 | -14.6% (inactive) | – |
| O=C(OCc1ccccc1)N1CCC2CC1c1ccc(-c3ccc4c(c3)OCO4)cc12 (stereo unspecified) | 2.15% (inactive) | – |
| Cc1cccc(S(=O)(=O)N(C)C[C@@H]2OCc3cnnn3CCCC(=O)N([C@H](C)CO)C[C@@H]2C)c1 | -8.68% (inactive) | – |
| CC(C)(C)c1cc(C(=O)NCc2cccnc2)ccn1 | -6.13% (inactive) | – |
| Cc1cc2nc(-c3ccc(Cl)cc3)c(Cc3cccc(F)c3)n2c(C)c1Br | -18.5% (inactive) | – |
| O=C(OCc1cn([C@H]2C[C@H](c3ccccc3)N(C(=O)c3cccs3)C[C@@H]2O)nn1)c1ccccc1 | -2.46% (inactive) | – |
| COCCOC(=O)c1sc(=S)n(CCOC)c1N | – | 23.8 µM (active) |
| CC(Sc1nnc(COc2ccccc2)n1-c1ccccc1)C(=O)O (stereo unspecified) | -5.44% (inactive) | – |
| CNC(=O)Nc1cc(C(C)(C)C)no1 | – | 10.6 µM (active) |
| COc1cc(NC(=S)N2CCCC(C)C2)c(OC)cc1Cl (stereo unspecified) | – | 18.9 µM (active) |

| Structure (SMILES) | max response, negative = inhibition | Potency |
| --- | --- | --- |
| CCOC(=O)c1cc(-c2sc(NC(=O)c3ccccc3)nc2C)n(-c2ccc(Br)cc2)n1 | -6.87% (inactive) | – |
| CCCCC1(C(=O)OCC)NC(c2ccc(O)cc2)C2C(=O)N(c3ccccc3)C(=O)C21 (stereo unspecified) | – | 11.9 µM (active) |
| C=CCn1c(SCCOc2ccc(OC)cc2)nnc1C(NC(=O)c1ccc(OC)cc1)C(C)C (stereo unspecified) | -13.7% (inactive) | – |
| Cc1ccc(NC(=O)CCNS(=O)(=O)c2ccc3c(c2)oc(=O)n3C)cc1C | 0.556% (inactive) | – |
| CCN(CC)C(=O)C1=C(C)N(Cc2ccc(F)cc2)C(=O)C(CC(=O)NC2CCCC2)C1 (stereo unspecified) | 3.61% (inactive) | – |
| O=S1(=O)C[C@@H](N2CCN(CCO)CC2)[C@H](COCc2ccccc2)N1 | -14.5% (inactive) | – |
| CCN(CC)S(=O)(=O)c1ccc(N(C)Cc2ccc(C(F)(F)F)cc2)nc1 | – | 29.9 µM (active) |
| CC1CCCCC1NC(=O)COc1ccc(C#N)cc1 (stereo unspecified) | -1.85% (inactive) | – |
| CC1=C(C(=O)N(C(C)C)C(C)C)CC(CC(=O)NCC2CCCCC2)C(=O)N1Cc1ccccc1 (stereo unspecified) | -4.13% (inactive) | – |
| CN(C)S(=O)(=O)c1cccc(-c2nn(-c3ccccc3)cc2/C=C2\SC(=S)N(CC(=O)O)C2=O)c1 | – | 26.7 µM (active) |
| CCc1nc2c(OCc3ccc(Cl)cc3Cl)cccn2c1N(C)C(=O)C(C)C | 3.78% (inactive) | – |
| CCCCCCN1C[C@H](O)[C@@H](n2cc(C3CC3)nn2)C[C@@H]1c1ccc(Cl)cc1 | -0.475% (inactive) | – |
| CCN1CCN(CCNC(=O)c2ccc3c(c2)NC(=O)/C(=C\c2cccc(Cl)c2)S3)CC1 | -9.11% (inactive) | – |
| CC(C)Oc1ccc(CCc2n[nH]c(=S)n2Cc2ccccc2)cc1 | -8.99% (inactive) | – |
| c1ccc(-n2nc3ccccc3n2)cc1 | – | 29.9 µM (active) |
| Cc1c(NC(=O)COC(=O)/C=C/c2cccc(F)c2)c(=O)n(-c2ccccc2)n1C | -2.07% (inactive) | – |
| O=C(COC(=O)c1cncc(Br)c1)Nc1ccc(S(=O)(=O)N2CCOCC2)cc1 | -5.27% (inactive) | – |
| CCCn1c(=N)n(CC(=O)c2ccc(Cl)c(Cl)c2)c2ccccc21 | -14% (inactive) | – |
| CN(Cc1ccccc1F)c1cc2c(c3c1ccn3C)C1CCC2O1 (stereo unspecified) | -4.37% (inactive) | – |
